Results filed as inconclusive are left out. A structure can be active in one record and inactive in another. Calls of active or inactive are those of the source. Rule for the calls: active = hit-call score of the fitted dose curve at least 0.9, where 1 is the maximum; inconclusive = response in the unintended direction; inactive = score below 0.9.
Key:
[1] = TOX21_p53_BLA_p2_viability: Viability Assessment in the Tox21 HCT-116 p53 Agonism Beta-lactamase Assay, Phase 2 (AID 2283591);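 note: compound exposure lasted 16 h at 37 °C; actives lower the ATP signal meaning cytotoxicity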
How it was run: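 HCT116 p53-bla cells, 4000/well, dosed after 5 h plating (217-fold dilution of DMSO stocks) and incubated 16 h at 37C. Viability taken as cellular ATP by CellTiter-Glo luminescence after 30 min RT; signal loss marks cytotoxicity.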

[2] = TOX21_p53_BLA_p3_viability: Viability Assessment in the Tox21 HCT-116 p53 Agonism Beta-lactamase Assay, Phase 3 (AID 2283593);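 note: cells exposed to compound for 16 h before reading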
How it was run: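 HCT116 cells, 4000/well, dosed 5 h after plating by pin transfer (217-fold dilution from DMSO stock) and incubated 16 h at 37C, 5% CO2. Viability read as ATP luminescence with CellTiter-Glo after 30 min at room temperature.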

[3] = target: Cellular tumor antigen p53 (Homo sapiens) (UniProt P04637); assay: TOX21_p53_BLA_p3_ratio: Tox21 HCT-116 p53 Agonism Beta-lactamase Assay, Ratio, Phase 3 (AID 2283596)
Chain of Cellular tumor antigen p53 (Homo sapiens) (P04637 whole entry, looked up): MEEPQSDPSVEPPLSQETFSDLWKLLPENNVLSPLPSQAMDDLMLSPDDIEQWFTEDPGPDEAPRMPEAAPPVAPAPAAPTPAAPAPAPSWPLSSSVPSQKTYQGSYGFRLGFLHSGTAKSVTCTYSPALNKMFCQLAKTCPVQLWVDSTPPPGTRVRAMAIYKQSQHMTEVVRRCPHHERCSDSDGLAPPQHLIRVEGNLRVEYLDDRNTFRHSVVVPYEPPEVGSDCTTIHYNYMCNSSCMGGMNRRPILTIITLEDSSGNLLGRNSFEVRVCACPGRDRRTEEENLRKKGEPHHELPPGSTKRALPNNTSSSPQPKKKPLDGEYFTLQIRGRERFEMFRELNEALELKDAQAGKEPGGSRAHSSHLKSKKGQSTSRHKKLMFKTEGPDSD
How it was run: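 HCT116 p53-bla cells (4000/well) given compound in DMSO (217-fold dilution) after 5 h, incubated 16 h at 37C. CCF4-AM substrate 2 h at room temperature; 460/530 nm emission ratio, gain fitted against DMSO.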

[4] = target: Cellular tumor antigen p53 (Homo sapiens) (UniProt P04637); assay: TOX21_p53_BLA_p5_ratio: Tox21 HCT-116 p53 Agonism Beta-lactamase Assay, Ratio, Phase 5 (AID 2283599)
How it was run: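 HCT-116 p53-bla cells (4000/well) plated 5 h, dosed with compound (217-fold DMSO dilution) for 16 h at 37 C; CCF4-AM substrate 2 h at room temperature. Activity is the 460/530 nm emission ratio (405 nm excitation), fitted in gain-of-signal direction versus DMSO.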

[5] = TOX21_p53_BLA_p5_viability: Viability Assessment in the Tox21 HCT-116 p53 Agonism Beta-lactamase Assay, Phase 5 (AID 2283600)
How it was run: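 After the 460/530 nm beta-lactamase measurement, the wells received an ATP-detection luciferase reagent; signal was read 30 min later at RT. Compound treatment lasted 16 h on cells pre-incubated 5 h post-seeding.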

[6] = target: Cellular tumor antigen p53 (Homo sapiens) (UniProt P04637); assay: TOX21_p53_BLA_p4_ratio: Tox21 HCT-116 p53 Agonism Beta-lactamase Assay, Ratio, Phase 4 (AID 2283601)
How it was run: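 HCT-116 p53 beta-lactamase reporter cells (4000/well) preincubated 5 h, then compound (217-fold dilution of DMSO stock) for 16 h at 37C. CCF4-AM substrate added 2 h at room temperature; 460/530 nm emission ratio fitted upward versus DMSO.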

[7] = target: Cellular tumor antigen p53 (Homo sapiens) (UniProt P04637); assay: TOX21_p53_BLA_p2_ratio: Tox21 HCT-116 p53 Agonism Beta-lactamase Assay, Ratio, Phase 2 (AID 2283592)
How it was run: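 Gain-of-signal p53 agonism was scored from the beta-lactamase FRET ratio (460/530 nm, 405 nm excitation) in HCT116 cells treated 16 h at 37C, 5% CO2, with DMSO serving as negative control and baseline.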

[8] = TOX21_p53_BLA_p4_viability: Viability Assessment in the Tox21 HCT-116 p53 Agonism Beta-lactamase Assay, Phase 4 (AID 2283597);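 note: hits lower the luminescence signal meaning cytotoxicity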
How it was run: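 Following a 16 h exposure at 37C, the treated HCT116 wells were first read for the FRET ratio. They were then lysed with CellTiter-Glo, and ATP luminescence was recorded after 30 min at room temperature.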

[9] = Tanguay_ZF_120hpf_MORT_legacy: (Legacy) Oregon State University Tanguay Lab 120 Hour Post-fertilization zebrafish Assay for Mortality (AID 2283633)
How it was run: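 Static waterborne exposure from 6 to 120 hpf at 28C of single dechorionated wild-type (5D) embryos per well, 0.64% DMSO final. Death recorded present/absent by brightfield at 24 and 120 hpf.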

[10] = Tanguay_ZF_120hpf_YSE_legacy: (Legacy) Oregon State University Tanguay Lab 120 Hour Post-fertilization zebrafish Assay for Yolk Sac Edema (AID 2283634);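 for AC50: actives raise the incidence of yolk sac edema above the DMSO baseline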
How it was run: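 Presence or absence of yolk sac edema was recorded at 120 hpf in surviving larvae. These were wild-type Tropical 5D embryos, chorion removed at 4 hpf, held in static exposure at 28C from 6 hpf with 0.64% DMSO vehicle.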

[11] = Tanguay_ZF_120hpf_AXIS_legacy: (Legacy) Oregon State University Tanguay Lab 120 Hour Post-fertilization zebrafish Assay for Body Axis Malformation (AID 2283635);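 for AC50: potency for an increased fraction of larvae scored with body axis malformation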
How it was run: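 Binary scoring of axis defects at 120 hpf under brightfield, fitted positive versus DMSO. Tropical 5D embryos, chorion removed by pronase at 4 hpf, were singly exposed in sealed, dark plates at 28C from 6 hpf; DMSO 0.64% final.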

[12] = Tanguay_ZF_120hpf_EYE_legacy: (Legacy) Oregon State University Tanguay Lab 120 Hour Post-fertilization zebrafish Assay for Eye Malformation (AID 2283636);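 note: binary presence or absence of eye malformation scored by brightfield in 120 hpf larvae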
How it was run: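 Dechorionated Tropical 5D zebrafish embryos, one per well from 6 hpf, static exposure to 120 hpf at 28C, 0.64% DMSO. Eye malformation scored present/absent by brightfield; dead embryos not scored.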

[13] = Tanguay_ZF_120hpf_SNOU_legacy: (Legacy) Oregon State University Tanguay Lab 120 Hour Post-fertilization zebrafish Assay for Snout Malformation (AID 2283637)
How it was run: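 Dechorionated tropical 5D wild-type zebrafish embryos exposed statically from 6 to 120 hpf at 28C, one per well, in 0.64% DMSO. Snout malformation scored as present/absent by brightfield at 120 hpf; dead embryos not scored.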

[14] = Tanguay_ZF_120hpf_JAW_legacy: (Legacy) Oregon State University Tanguay Lab 120 Hour Post-fertilization zebrafish Assay for Jaw Malformation (AID 2283638);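 for AC50: active means more embryos with jaw malformation than DMSO controls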
How it was run: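 Binary jaw-malformation call at 120 hpf by brightfield microscopy. Embryos (Tropical 5D strain, chorion removed at 4 hpf) were dosed statically at 6 hpf, one per well, at 28C with 0.64% DMSO. Embryos that died were not scored.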

[15] = Tanguay_ZF_120hpf_PE_legacy: (Legacy) Oregon State University Tanguay Lab 120 Hour Post-fertilization zebrafish Assay for Pericardial Edema (AID 2283640);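 for AC50: potency for increased incidence of pericardial edema versus DMSO baseline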
How it was run: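 Scoring was binary, by brightfield microscopy at 120 hpf, and skipped where mortality occurred. Wild-type embryos were kept under sealed, foil-covered static exposure at 28C in 0.64% (vol/vol) DMSO.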

[16] = Tanguay_ZF_120hpf_BRAI_legacy: (Legacy) Oregon State University Tanguay Lab 120 Hour Post-fertilization zebrafish Assay for Brain Malformation (AID 2283641)
How it was run: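 Binary brightfield scoring of brain malformation at 120 hpf in Tropical 5D larvae held under static exposure at 28C (0.64% v/v DMSO), non-mortality endpoints skipped if dead. Positive control: 5uM trimethyltin chloride; fit versus DMSO.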

[17] = Tanguay_ZF_120hpf_SOMI_legacy: (Legacy) Oregon State University Tanguay Lab 120 Hour Post-fertilization zebrafish Assay for Somite Malformation (AID 2283647)
How it was run: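 Binary somite-defect scoring at 120 hpf, omitted for embryos that died, in wild-type (Tropical 5D) zebrafish with chorion removed by pronase at 4 hpf; static exposure began 6 hpf, single embryos per well, 28C, 0.64% DMSO; fitted positive versus DMSO.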

[18] = Tanguay_ZF_120hpf_PFIN_legacy: (Legacy) Oregon State University Tanguay Lab 120 Hour Post-fertilization zebrafish Assay for Pectoral Fin Malformation (AID 2283648);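 note: each larva judged yes or no for fin defect by brightfield with dead larvae skipped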
How it was run: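 Dechorionated Tropical 5D wild-type zebrafish embryos, one per well, statically exposed from 6 to 120 hpf at 28C with 0.64% DMSO final. Pectoral fin malformation scored present/absent by brightfield at 120 hpf; not scored in dead embryos.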

[19] = Tanguay_ZF_120hpf_CFIN_legacy: (Legacy) Oregon State University Tanguay Lab 120 Hour Post-fertilization zebrafish Assay for Caudal Fin Malformation (AID 2283649)
How it was run: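 Binary brightfield scoring of caudal fin defects at 120 hpf after static, light-shielded exposure at 28C from 6 hpf. Tropical 5D embryos, chorion removed with pronase at 4 hpf, final DMSO 0.64%.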

[20] = Tanguay_ZF_120hpf_OTIC_legacy: (Legacy) Oregon State University Tanguay Lab 120 Hour Post-fertilization zebrafish Assay for Otic Vesicle Malformation (AID 2283639)
How it was run: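 Otic vesicle malformation is read as a yes/no morphology call at 120 hpf. Exposure is static at 28C with 0.64% (vol/vol) DMSO; embryos that die are excluded from non-mortality endpoints.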

Measured: AC50

Cc1cccc(O)c1C
inactive: [1] | [2] | [3] | [4] | [5] | [6]

O=C(N[C@H](CO)[C@H](O)c1ccc([N+](=O)[O-])cc1)C(Cl)Cl
inactive: [1] | [7] | [2] | [3] | [8] | [4] | [5] | [6]

c1ccc(C(O[C@@H]2CCCN(CCc3ccc4c(c3)OCO4)C2)c2ccccc2)cc1
active: [7] 70.1 µM | [10] 24.7 µM | [11] 34.7 µM | [12] 36.5 µM | [13] 44.2 µM | [14] 44.8 µM | [15] 36 µM | [16] 42 µM | [18] 33.4 µM | [19] 37.2 µM
inactive: [2] | [3] | [8] | [4] | [6] | [9] | [17]

C=CN1CCCC1=O
inactive: [1] | [7] | [2] | [3] | [8] | [4] | [5] | [6] | [9] | [10] | [11] | [12] | [13] | [14] | [20] | [17] | [18]

Cc1nc(-c2ccccn2)ncc1C(=O)Nn1cc(C)c2cc(F)ccc21
inactive: [9] | [10] | [11] | [12] | [13] | [14] | [20] | [15] | [16] | [17] | [18] | [19]

c1ccc2cc3ccccc3cc2c1
inactive: [1] | [7] | [2] | [3] | [8] | [4] | [5] | [6] | [9] | [10] | [11] | [12] | [13] | [14] | [20] | [15] | [17] | [18] | [19]

CCCCCCCCCCCCCCO
inactive: [1] | [7] | [2] | [3] | [8] | [5] | [6] | [9] | [10] | [11] | [12] | [13] | [14] | [20] | [15] | [16] | [17] | [18] | [19]

CCCCCCCCCC
inactive: [1] | [7] | [3] | [8] | [4] | [5] | [6] | [9] | [10] | [11] | [12] | [13] | [14] | [20] | [15] | [16] | [17] | [19]

CCCCCCCC/C=C\CCCCCCCC(=O)OC[C@@H](O)[C@H]1OC[C@H](O)[C@H]1O
inactive: [1] | [7] | [2] | [3] | [4] | [5] | [6] | [9] | [11] | [12] | [13] | [14] | [15] | [17] | [19]

CCCCCCCCN(C)C
inactive: [1] | [3] | [8] | [4] | [5] | [9] | [11] | [13] | [14] | [16] | [17] | [18] | [19]

S=P(N1CC1)(N1CC1)N1CC1
active: [3] 48.8 µM
inactive: [1] | [7] | [2] | [3] | [8] | [4] | [5] | [6]

CCCCN1C(=O)[C@@H]([C@H](O)C2CCCCC2)NC(=O)C12CCN(Cc1ccc(Oc3ccc(C(=O)O)cc3)cc1)CC2
active: [7] 38.1 µM | [3] 48.8 µM | [4] 63.7 µM | [6] 57.9 µM
inactive: [1] | [8] | [9] | [10] | [11] | [13] | [14] | [20] | [15] | [16] | [17] | [18] | [19]

O=S1(=O)CCCO1
inactive: [1] | [7] | [3] | [8] | [4] | [5] | [6] | [9] | [11] | [12] | [13] | [14] | [15] | [16] | [17] | [18] | [19]

OCCOCCOCCO
inactive: [1] | [7] | [2] | [3] | [8] | [4] | [6] | [9] | [10] | [11] | [12] | [14] | [16] | [18] | [19]

O=C(O)c1ccc2c(c1)nc(C(=O)NC1CCN(C3CC3)CC1)n2Cc1cc(-c2ccc(Cl)s2)on1
inactive: [7] | [3] | [4] | [5] | [6] | [9] | [10] | [11] | [13] | [14] | [15] | [16] | [17] | [18] | [19]

CCCCC(CC)C(=O)OCCOCCOCCOC(=O)C(CC)CCCC (centres undefined)
inactive: [1] | [7] | [2] | [3] | [8] | [5] | [6] | [9] | [10] | [11] | [12] | [13] | [14] | [15] | [16] | [17] | [18] | [19]

CCCCCCCCCCCCCCCCOS(=O)(=O)O
inactive: [1] | [7] | [2] | [3] | [4] | [5] | [6] | [9] | [10] | [11] | [12] | [13] | [14] | [15] | [16] | [17] | [18] | [19]
active: [8] 36.5 µM

— PubChem BioAssay (EPA / NIEHS)
